Screening data (PubChem)
Dicer inh = inhibitors of Dicer pre-microRNA processing, primary screen, biochemical, cat-ELCCA, chemiluminescence. Endoribonuclease Dicer (Homo sapiens), Q9UPY3. AID 1347074, 2019. cat-ELCCA pre-miR-21 Dicer processing; hits give high values. 47,000 tested, 6% active. z-score at 25 µM; in the data active = z-score above about 3, passing the limit was not always enough;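 also: plate controls were vehicle for no effect and no enzyme for full effect; higher signal means more uncleaved substrate so more Dicer inhibition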
Target sequence (Q9UPY3 whole entry, looked up): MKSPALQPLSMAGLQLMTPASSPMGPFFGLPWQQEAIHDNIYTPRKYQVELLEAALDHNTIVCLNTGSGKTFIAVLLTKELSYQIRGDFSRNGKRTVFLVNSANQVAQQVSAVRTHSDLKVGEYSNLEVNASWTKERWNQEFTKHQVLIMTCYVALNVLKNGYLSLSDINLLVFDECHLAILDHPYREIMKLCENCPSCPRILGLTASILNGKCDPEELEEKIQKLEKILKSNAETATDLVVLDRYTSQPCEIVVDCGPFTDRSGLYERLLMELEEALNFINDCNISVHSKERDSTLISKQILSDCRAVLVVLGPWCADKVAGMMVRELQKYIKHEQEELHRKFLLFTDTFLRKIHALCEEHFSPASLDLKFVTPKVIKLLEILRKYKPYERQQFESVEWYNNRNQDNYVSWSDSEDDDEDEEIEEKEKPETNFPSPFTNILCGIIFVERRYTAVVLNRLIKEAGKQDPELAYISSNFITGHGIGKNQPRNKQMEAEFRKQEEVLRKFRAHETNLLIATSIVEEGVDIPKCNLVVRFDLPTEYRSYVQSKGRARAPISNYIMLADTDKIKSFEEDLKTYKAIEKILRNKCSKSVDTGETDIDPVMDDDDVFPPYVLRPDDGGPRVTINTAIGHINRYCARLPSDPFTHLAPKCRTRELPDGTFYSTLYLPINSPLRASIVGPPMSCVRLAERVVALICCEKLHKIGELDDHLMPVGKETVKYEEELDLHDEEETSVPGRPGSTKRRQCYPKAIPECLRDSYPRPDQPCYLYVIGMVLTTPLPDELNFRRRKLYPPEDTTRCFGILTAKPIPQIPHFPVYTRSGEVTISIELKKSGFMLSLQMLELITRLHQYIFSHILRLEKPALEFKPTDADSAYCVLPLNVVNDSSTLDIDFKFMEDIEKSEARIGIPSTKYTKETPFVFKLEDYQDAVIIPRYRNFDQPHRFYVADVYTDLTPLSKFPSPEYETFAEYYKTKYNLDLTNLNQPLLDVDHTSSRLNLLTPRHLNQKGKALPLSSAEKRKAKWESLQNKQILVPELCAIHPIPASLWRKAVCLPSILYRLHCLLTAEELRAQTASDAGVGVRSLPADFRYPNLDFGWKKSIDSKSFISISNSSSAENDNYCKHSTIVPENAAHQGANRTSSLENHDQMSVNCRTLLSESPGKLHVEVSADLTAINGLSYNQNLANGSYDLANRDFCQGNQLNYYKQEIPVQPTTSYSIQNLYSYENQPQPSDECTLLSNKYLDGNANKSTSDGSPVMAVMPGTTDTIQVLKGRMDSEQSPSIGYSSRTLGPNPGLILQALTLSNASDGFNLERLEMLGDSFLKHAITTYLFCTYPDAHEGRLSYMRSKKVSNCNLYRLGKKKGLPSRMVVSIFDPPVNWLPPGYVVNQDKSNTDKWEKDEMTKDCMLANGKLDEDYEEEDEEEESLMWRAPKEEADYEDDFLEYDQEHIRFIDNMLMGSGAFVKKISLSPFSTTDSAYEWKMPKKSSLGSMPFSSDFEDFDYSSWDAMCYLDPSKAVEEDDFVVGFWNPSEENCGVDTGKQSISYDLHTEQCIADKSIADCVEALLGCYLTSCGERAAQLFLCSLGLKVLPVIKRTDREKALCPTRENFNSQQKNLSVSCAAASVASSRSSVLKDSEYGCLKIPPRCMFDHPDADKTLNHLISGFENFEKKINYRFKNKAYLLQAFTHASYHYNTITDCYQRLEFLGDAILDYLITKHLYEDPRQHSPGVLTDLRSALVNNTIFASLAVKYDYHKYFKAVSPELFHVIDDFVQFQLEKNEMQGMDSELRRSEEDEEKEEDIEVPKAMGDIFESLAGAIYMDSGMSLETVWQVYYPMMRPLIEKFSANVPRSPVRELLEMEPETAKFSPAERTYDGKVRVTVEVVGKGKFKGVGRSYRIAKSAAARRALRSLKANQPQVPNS
* = called active by the depositor. The full list was thinned out, with hits kept by preference.

SMILES | Dicer inh
CCOc1ccc(C2C(C(=O)OC(C)C)=C(C)NC3=C2C(=O)CC(c2ccccc2)C3)cc1 (configuration not stated) | 2.3
Cc1onc(-c2c(Cl)cccc2Cl)c1C(=O)NC(C)(C)C | -0.74
CCC(=O)NCc1ccc(Cl)cc1Cl | -1.3
C=CCN1C(=O)C2(/C(=C(/O)c3ccccc3)C(=O)C(=O)N2CCCN2CCOCC2)c2ccccc21 (configuration not stated) | 3.5*
O=C1OC(c2ccccc2)=N/C1=C/c1cccs1 | -0.63
CC(=O)OCCNc1cc(Cl)c2noc3c2c1C(=O)c1ccccc1-3 | 3.2*
Clc1cccc(-c2nc(-c3ccccc3)ncc2-c2nnnn2-c2ccccc2)c1 | -0.15
COc1ccc(Cn2c(=O)oc3ccccc32)cc1OC | -0.24
CCN(CC)CCn1c(NCc2ccco2)nc2ccccc21 | 3.8*
Nc1csc2cc(C(F)(F)F)cc(Cl)c12 | 0.48
Cc1ccc(C(=O)CC(=O)c2ccc(C)cc2O)cc1 | 3.6*
CC1=C(C)CC2C(=O)N(c3ccc(Oc4ccc(Cl)cc4)cc3)C(=O)C2C1 (configuration not stated) | 3.3*
Cn1c(=O)c2c(nc(NCCO)n2Cc2cccc3ccccc23)n(C)c1=O | 3.1*
COc1ccc2ccccc2c1Br | -1.3
CCOc1ccc(C2C(C#N)=C3N=C(N)c4ccccc4N3C3=C2C(=O)CCC3)cc1 (configuration not stated) | 0.74
Cc1ccc2oc(NC(=O)N3CCOCC3)cc(=O)c2c1 | -0.18
COc1ccc(C2C(C(=O)OCC(C)C)=C(C)NC3=C2C(=O)CC(c2ccccc2)C3)c(OC)c1 (configuration not stated) | 1.1
CSc1ccc([N+](=O)[O-])cc1C(=O)/C=C/N(C)C | 6.2*
COc1ccc(S(=O)(=O)Nc2cc(Cl)c3oc(=O)sc3c2)cc1 | 8.9*
N#CC1=C(SCC(=O)Nc2ccc(Cl)cc2)NC(=O)CC1c1cccs1 (configuration not stated) | -2.8
COc1ccc(OCC(O)Cn2c(C)[n+](C)c3ccccc32)cc1 (configuration not stated) | 3.8*
Cc1ccccc1NC(=S)N1CCCCC1C (configuration not stated) | 3.4*
Cc1cc(C)c2c(N)c(C(=O)c3ccccc3Cl)sc2n1 | -2.3
CCCSc1nnc2c(n1)OC(C)=Nc1ccc(Br)cc1-2 | 3.7*
CSc1nnc2c(n1)OC(c1ccc(C(=O)O)cc1)Nc1ccc(Br)cc1-2 (configuration not stated) | 0.21
SMILES | Dicer inh
CCOC(=O)C1=C(C)NC2=C(C(=O)CC(c3cccs3)C2)C1c1ccc(F)cc1 (configuration not stated) | -0.12
Cc1ccc(C)c(-c2nc3ccc(N)cc3[nH]2)c1 | 3
Cc1ccc(-c2nnc(-c3ccccc3)o2)cc1 | 2
CCCOC(=O)C1=C(C)NC2=C(C(=O)CC(c3ccccc3)C2)C1c1cc2c(cc1Cl)OCO2 (configuration not stated) | 2.7
Cc1cc(C)cc(NC(=O)NCC(O)c2ccccc2)c1 (configuration not stated) | -1.9
CC(C)(C)C(=O)Oc1ccc2c(=O)c(Oc3ccccc3Br)coc2c1 | -0.06
COc1ccc(N(Cc2ccccn2)C(=O)c2ccc(F)cc2)cc1 | -0.43
O=C(Nc1nc2ccccc2n1CCN1CCOCC1)C1CCCCC1 | 3
Clc1ccc(Nc2nnns2)cc1 | 1.6
Cc1cc(/C(N)=N/OC(=O)C(C)(C)C)cc(/C(N)=N/OC(=O)C(C)(C)C)c1 | 5.7
C(/C=C/C=C/Nc1ccccc1)=Nc1ccccc1 | 0.52
COc1cc2c(cc1OC)C(C)N(C(=O)CCC(=O)O)CC2 (configuration not stated) | -2.5
CCOC(=O)/C(C#N)=C/N(/N=C/c1ccccc1)c1ccccc1 | -0.03
COC(=O)C1=NN(c2ccc(C)cc2)C2C(=O)N(c3ccc(Cl)cc3)C(=O)C12 (configuration not stated) | 0.83
CCN(CC)c1ccc(Nc2nc(-c3c(C)nc4ncccn34)cs2)cc1 | 4.1*
Cn1c(=O)c2c(N3CCOCC3)cc(=O)n(C)c2n(C)c1=O | -0.02
COc1ccc(NC(=O)c2ccc([N+](=O)[O-])o2)c(OC)c1 | 1.8
CNS(=O)(=O)c1ccc(C)c(I)c1 | -0.17
N#C/C(=C\c1ccc(Cl)cc1Cl)C(N)=S | -0.55
Cn1c(=O)c2c(-c3ccc(F)cc3)cc(-c3cccc(F)c3)nc2n(C)c1=O | 2.2
CC(=O)Nc1ccc(NC(=O)CC(C)(C)CC(=O)O)cc1 | -0.79
Cn1c2c(c(=O)[nH]c1=O)C(c1ccc(Br)cc1)C1=C(N2)c2ccccc2C1=O (configuration not stated) | 1.2
O=S(=O)(c1cccc(C(F)(F)F)c1)N1CCC(C(c2ccccc2)c2ccccc2)CC1 | -0.96
CCCS(=O)(=O)N1CCN(C(=O)c2ccco2)CC1 | 2.7
CC(=O)N1CCC(C(=O)c2c(C)c(C)c(C)c(C)c2C)CC1 | 0.71
SMILES | Dicer inh
NS(=O)(=O)c1ccc(Oc2c(Cl)cccc2Cl)c([N+](=O)[O-])c1 | -1.2
CN(C)c1ccc(/C=C2\C(=O)Nc3ccccc32)cc1 | -1.4
O=C(CCc1ccc(O)cc1)NNC(=S)Nc1ccc(Cl)c(Cl)c1 | 0.05
CCOC(=O)c1cnc2cc(C(C)(C)C)[nH]n2c1=O | -0.03
CC(C)(C)c1ccc(-c2[nH]nc(NS(=O)(=O)c3ccccc3)c2Br)cc1 | -4.6
O=C(c1cccnc1)N(c1ccc2oc(=O)sc2c1)S(=O)(=O)c1ccc(F)cc1 | 11*
Cc1ccc(-c2noc(CSc3nc(N)cc(=O)[nH]3)n2)cc1 | 1.2
O=c1c2cnn(-c3ccccc3)c2ncn1/N=C/c1ccc(Cl)cc1 | 0.07
N=C(N)SCc1cccc(CSC(=N)N)c1F | -3.4
CCCCNC(=O)OCCSc1ccc(C#N)cc1[N+](=O)[O-] | 0.02
Cc1ccc(C)c(COc2ccc(C)nc2[N+](=O)[O-])c1 | 0.37
COc1ccccc1N=C1SCC(=O)N1Cc1ccco1 | 4*
Cc1cccc(NC(c2ccccc2)c2ccc3ccc(C)nc3c2O)n1 (configuration not stated) | 1.7
COc1ccc(N2C(=O)CC(Sc3nc(C)c4ccccc4n3)C2=O)cc1 (configuration not stated) | 1.7
COC(=O)c1ccc(C2c3c(oc4cc(C)c(C)cc4c3=O)C(=O)N2c2nccs2)cc1 (configuration not stated) | 2.7
Cc1ccc(/C(O)=C2\C(=O)C(=O)N(c3ccccn3)C2c2ccc(F)cc2)cc1 (configuration not stated) | 0.39
CCCCC(CC)CNC(=O)C1C2C=CC(O2)C1C(=O)O (configuration not stated) | -0.18
O=C(NCc1ccccc1)c1nn2c(c1Br)NC(c1ccccc1)CC2C(F)(F)F (configuration not stated) | 5.2*
O=C1c2c(O)ccc(O)c2C(=O)c2c(NCCNCCO)ccc(NCCNCCO)c21 | 21*
O=C(Cn1ccc(C(F)(F)F)n1)c1ccc(Cl)cc1 | 1.5
Cc1ccc(NC2=NC(c3ccccc3)n3c(nc(C)cc3=O)N2)c(C)c1 (configuration not stated) | 2
COC(=O)C1=C(C)NC2=C(C(=O)c3ccccc32)C1c1ccc(OCc2ccccc2F)c(OC)c1 (configuration not stated) | -2.1
Cc1cc(-c2cccs2)c2c(n1)sc1c(O)cc(=O)[nH]c12 | -1.6
O=C(CSc1nnc2ccccn12)Nc1ccc(-c2nc3ccccc3s2)cc1 | 3.5*
O=S(=O)(NCc1csc(-c2cccs2)n1)c1ccc(Oc2ccccc2)nc1 | -0.02
C=CCSc1nnc(-c2cc(OCC(F)(F)F)nc(OCC(F)(F)F)c2)n1Cc1ccco1 | -0.76
